Source: PubChem BioAssay (National Center for Advancing Translational Sciences (NCATS))
Hits are enriched below; roughly 19% of the tested compounds scored in any of these assays.
KB-V1 MDR tox: kills drug-selected multidrug resistant KB-V1 cells. KB-V1 MDR cells viability, CellTiter-Glo, 72 h. Potency, µM (highest dose often 46.1 µM), actives largely listed as cytotoxic. 3.4% of 400,000 active; note: nearly all actives have a fitted effect of over 60% in size
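Luminescent ATP read-out (CellTiter-Glo, 10 min) measures survival of drug-selected KB-V1 MDR cells after 72 h, 37 degrees C compound exposure. Medium: phenol-red-free DMEM, 10% FBS. Values from fitted concentration-response curves.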
HT1080-NT tox: kills 2HG-producing HT-1080-NT fibrosarcoma cells | HT-1080-NT fibrosarcoma viability, CellTiter-Glo ATP luminescence, 48 h | Potency, µM (series often up to 46.1 µM), most hits filed as cytotoxic | 1.6% of 360,000 active | AID 686970;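 note: NT is the 2HG producing partner of a matched IDH1 knockdown line; nearly all actives have a fitted effect of over 55% in size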
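A 48-hour cytotoxicity screen used HT-1080-NT cells plated 2 hours before compound delivery. ATP-based CellTiter-Glo luminescence measured viability, normalized to DMSO and no-cell controls.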
DT40 TDP1 CPT: DT40-hTDP1 cell growth loss with CPT. AID 686979. Potency, µM (doses to about 46.2 µM), actives largely listed as inhibitors. 12% of 420,000 active. chicken DT40 Tdp1-/-;hTDP1 cells + 20 nM CPT, ATP luminescence, 48 h; note: nearly all actives have a fitted effect of over 55% in size
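Chicken DT40 Tdp1-/- cells complemented with human TDP1, 400 cells/well, exposed to compounds plus 20 nM camptothecin for at least 48 h at 37 C; viability read as ATP content by CellTiter-Glo luminescence.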
HT1080 IDH1KD tx: kills HT-1080 cells with IDH1 knockdown | 2% of 360,000 active | HT-1080 IDH1 knockdown viability, ATP luminescence, 48 h | Potency, µM (highest dose often 46.1 µM), most hits filed as cytotoxic
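Cytotoxicity counter-line: IDH1KD HT-1080, 48 h, CellTiter-Glo. Curves classed by r2, magnitude and activity.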
TDP1 cell noCPT: qHTS for Inhibitors of human tyrosyl-DNA phosphodiesterase 1 (TDP1): qHTS in cells in absence of CPT | DT40 Tdp1-/- hTDP1 cells, no CPT, ATP luminescence, 48 h | Potency, µM (top dose mostly 46.2 µM), hits mostly inhibitors | 15% of 420,000 active | AID 686978, 2013; note: nearly all actives have a fitted effect of over 55% in size
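Chicken DT40 Tdp1-/- cells stably complemented with human TDP1 were seeded at 400 cells/well with DMSO in place of 20 nM camptothecin. After compound pinning, cells grew at least 48 hr at 37 °C; viability read by CellTiter-Glo luminescence.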
KB-3-1 tox: kills parental KB-3-1 adenocarcinoma cells. KB-3-1 viability, CellTiter-Glo ATP luminescence, 72 h. Potency, µM (titrated, usually from 46.1 µM), usual class: cytotoxic. 1.4% of 400,000 active; note: nearly all actives have a fitted effect of over 60% in size
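Parental KB-3-1 viability, qHTS format: 72 h compound exposure, 37 °C; CellTiter-Glo; media-only wells and DMSO plates as controls; concentration-effect fits on corrected data.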
Hits are given with their value; - = inactive; ? = inconclusive; . = no result given; [ ] = remark or other dose. Calls come from the whole dose curve; as a rule, active = well fitted curve in the direction sought with a large enough effect; inconclusive = small, poorly fitted or top-dose-only effect, or another doubt; inactive = no such curve, though single readings can be large; an effect the other way counts as inactive or inconclusive.

SMILES	KB-V1 MDR tox	HT1080-NT tox	DT40 TDP1 CPT	HT1080 IDH1KD tx	TDP1 cell noCPT	KB-3-1 tox
COc1cc(C(c2sc3nc(C)nn3c2O)N2CCC3(CC2)OCCO3)cc(OC)c1OC (configuration not stated)	?	-	16µM	-	16µM	?
Cc1ccc(NC(=O)Cc2nc(CN(C)CC(=O)Nc3ccc(C)cc3)cs2)cc1	-	-[9.24 µM]	-	-	-	-
COc1cccc(/C=C/C(=O)N2CCN(S(=O)(=O)c3ccccc3)CC2)c1	?	-	?	-	21µM	-
Cn1cccc1C(=O)NCc1ccccn1	-	-	-	-	-	-
NS(=O)(=O)c1ccc(CCNC(=O)C(=O)NCC2OCCN2S(=O)(=O)c2ccc(Cl)cc2)cc1 (configuration not stated)	-	-	23.1µM	-	?	-
COc1c(Cl)cccc1-c1cn2ccccc2n1	12µM	?	-	?	?	-
COc1cccc(NC(=O)N2CCCC2)c1	-	-	-	-	-	-
Nc1sc(-c2ccccc2)cc1C(=O)N1CCNCC1	-	-	?	-	-	-
CCOc1ccc(CCN2C(=S)N([C@@H](CC(C)C)CN3CCCC3CN3C(=S)NC[C@@H]3CC(C)C)C[C@@H]2Cc2ccc(O)cc2)cc1 (some centres not stated)	?	-	18µM	-	?	?
CCCN1CNc2c(c(=O)[nH]c(=S)n2CCc2ccccc2C)C1	.	-	-	-	-	.
CCOC(=O)C1=C(C)C(c2ccc(OC)cc2)NC(=S)N1 (configuration not stated)	-	-	21µM	-	29µM	-
CC(C)CN(CCCNC(=O)Cn1ncc2c3ccccc3n(C)c2c1=O)CC(C)C	-	.	-	.	-	-
CC(=O)/C(=N/Nc1ccc(Br)cc1)N1CCCc2ccccc21	-	-	-	-	?	-
COc1ccc(C=C(C(=O)c2ccccc2)C(=O)c2ccccc2)cc1	?	18µM	?	?	?	?
CCOc1ccc(NC(=O)C2CCCN(c3nn4c(=O)cc(C)nc4s3)C2)cc1 (configuration not stated)	-	-	-	-	-	-
CC1(C(=O)Nc2cccc(C(F)(F)F)c2)Cc2c(-c3ccccc3)ccnc2O1 (configuration not stated)	-	?	?	?	?	-
COc1cc(NC(=O)C2=C(N3CCOCC3)/C(=C\c3ccc(Cl)cc3Cl)CC2)cc(OC)c1OC	?	-	13µM	-	16µM	-
CCn1c(SCc2ccccc2)nc2c1c(=O)[nH]c(=O)n2C	-	-	?	-	18.4µM	-
Cc1ccccc1N1CCN(Cc2c(C#N)c3ccccc3n2C)CC1	-	-	18.4µM	-	?	-
Cc1ccc(NC(=O)CSCc2cc(=O)c3ccccc3[nH]2)c(C)c1	-	.	?	.	?	-
CSc1ncc(CN2CCc3c([nH]c4ccccc34)C2c2cccc(O)c2)cn1 (configuration not stated)	-	-	?	-	26µM	-
COc1ccc(-c2nc3ccc(C)cn3c2Nc2ccc3c(c2)OCO3)cc1	?	.	-	.	-	-
CC1=Nc2ccccc2/C1=C\c1sc(Nc2ccc(C)cc2)nc1O	1.5µM	0.92µM	0.58µM	0.65µM	0.92µM	?
CCOc1ccc(N(C)S(=O)(=O)c2ccc(C)c(C(=O)OCC(=O)c3c[nH]c4ccccc34)c2)cc1	-	-	-	-	-	-
COc1nc(NC(C)(C)C)nc(Oc2ccc(=O)n(-c3ccccc3)n2)n1	21µM	-	-	-	-	-
SMILES	KB-V1 MDR tox	HT1080-NT tox	DT40 TDP1 CPT	HT1080 IDH1KD tx	TDP1 cell noCPT	KB-3-1 tox
CCc1nc2c(OCc3ccc(F)cc3)cccn2c1N(C)C(=O)C(C)C	-	-	-	-	?	-
CCN1C2=C(C(=O)CCC2)C(c2ccc(O)c(Br)c2)C2=C1CCCC2=O	-	-	?	-	-	-
Cc1cc(C)n(CCC(=O)N/N=C/c2ccccc2O)n1	8.2µM	-	12µM	-	12µM	?
Cc1cc(C)c(NC(=O)CSc2nc(=O)[nH]c3c2CCCC3)c(C)c1	.	.	?	.	23µM	.
C=CCN(c1ccccc1)S(=O)(=O)c1cccc(C(=O)N2CCCC2)c1	-	-	16.4µM	-	18.4µM	-
O=C(CCC1N=C2c3ccccc3N=C(SCc3ccc(F)cc3)N2C1=O)NCc1cccs1 (configuration not stated)	-	.	-	.	-	-
Cn1c(=O)c2c(-c3ccccc3)n(-n3cnnc3)cc2n(C)c1=O	-	-	26µM	-	?	-
O=C1C=C(C2CCCCC2)C(=O)c2ccccc21	-	-	20.6µM	-	14.6µM	-
O=S(=O)(Nc1nc2ccccc2nc1NCC1CCCO1)c1cccc(Cl)c1 (configuration not stated)	-	-	?	-	16.4µM	-
CC(C)(C)C(=O)n1nc(-c2ccccc2)oc1=O	-	-	-	-	-	-
CC(C)(C)OC(=O)N(CCc1ccccc1)Cc1ccccc1OCc1cccc(NC(=O)C2CCCC2)c1	-	?	21µM	-	?	-
Cn1c(N=NC(=O)c2ccccc2)c(O)c2ccccc21	-	-	?	-	23µM	-
COc1ccc(-c2cccc(C3CC=CC4C3C(=O)N(Cc3ccccc3)C4c3ccc4ccccc4c3)c2)cc1 (configuration not stated)	-	-	18µM	-	15µM	-
O=C(NCCC1=CCCCC1)c1ccc2c(c1)N(Cc1ccc(Cl)cc1)C(=O)c1ccccc1S2=O (configuration not stated)	?	.	?	.	?	-
CCN(CC(=O)Nc1ccc2c(c1)OCO2)Cc1nc2ccccc2c(=O)[nH]1	-	-	?	-	?	-
